In article PMC7862700, “An all-to-all approach to the identification of sequence-specific readers for epigenetic DNA modifications on cytosine”:

Assays:
Experiment in all cases: DAPPL (digital affinity profiling via proximity ligation, sequencing); 10 mM Tris-HCl pH 7.5, 50 mM NaCl, 1 mM DTT, 4% glycerol, room temperature, 30 min; GST-TFs on glutathione beads, 16-mer random dsDNA library, 0.1% formaldehyde crosslink after washing; high values mean tight binding
Details in all cases: protein: recombinant; tags: N-terminal GST; dsDNA, one strand shown
FEV = molecular target: T1, FEV (Homo sapiens, UniProt Q99581 1-238)
T1 sequence: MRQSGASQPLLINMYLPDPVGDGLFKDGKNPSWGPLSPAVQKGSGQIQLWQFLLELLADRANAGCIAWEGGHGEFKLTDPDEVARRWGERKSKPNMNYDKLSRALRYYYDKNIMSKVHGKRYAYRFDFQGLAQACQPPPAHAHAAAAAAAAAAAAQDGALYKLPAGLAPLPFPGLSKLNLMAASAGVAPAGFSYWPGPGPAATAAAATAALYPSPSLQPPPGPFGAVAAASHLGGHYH
Summary of the method: (§1)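 After expression in yeast as GST fusions, human transcription factors were bound to glutathione beads, DNA-barcoded and mixed with a tag-only sample. The pools were incubated with 200 nmole of a 16-mer random double-stranded DNA library in Tris/NaCl/DTT/glycerol buffer (30 min, room temperature), washed and crosslinked with 0.1% formaldehyde. Proximity ligation with BsaI/T4 ligase ran for 1 h at 37 °C, before PCR amplification and sequencing on an Illumina NextSeq500. Binding signal is a hexamer's read frequency for a factor divided by its frequency for the tag-only sample.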

ETV5 = ETV5 (Homo sapiens, UniProt P41161 1-510)
Chain of ETV5 (P41161 whole entry): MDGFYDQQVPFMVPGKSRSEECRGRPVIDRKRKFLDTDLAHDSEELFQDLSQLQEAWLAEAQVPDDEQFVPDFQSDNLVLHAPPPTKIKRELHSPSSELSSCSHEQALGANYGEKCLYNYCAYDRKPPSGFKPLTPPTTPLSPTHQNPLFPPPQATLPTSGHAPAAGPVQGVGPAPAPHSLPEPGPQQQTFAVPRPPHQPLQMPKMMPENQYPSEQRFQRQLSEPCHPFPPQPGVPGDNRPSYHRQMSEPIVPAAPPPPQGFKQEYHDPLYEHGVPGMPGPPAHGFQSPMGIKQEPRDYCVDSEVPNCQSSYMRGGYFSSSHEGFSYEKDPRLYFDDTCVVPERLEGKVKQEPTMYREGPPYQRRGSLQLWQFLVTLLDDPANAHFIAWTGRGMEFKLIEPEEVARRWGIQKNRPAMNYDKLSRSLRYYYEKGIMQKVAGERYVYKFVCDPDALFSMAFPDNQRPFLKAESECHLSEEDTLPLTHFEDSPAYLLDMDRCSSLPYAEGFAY
Summary of the method: as §1

SPIC = molecular target: T2, SPIC (Homo sapiens, UniProt Q8N5J4 1-248)
T2 sequence: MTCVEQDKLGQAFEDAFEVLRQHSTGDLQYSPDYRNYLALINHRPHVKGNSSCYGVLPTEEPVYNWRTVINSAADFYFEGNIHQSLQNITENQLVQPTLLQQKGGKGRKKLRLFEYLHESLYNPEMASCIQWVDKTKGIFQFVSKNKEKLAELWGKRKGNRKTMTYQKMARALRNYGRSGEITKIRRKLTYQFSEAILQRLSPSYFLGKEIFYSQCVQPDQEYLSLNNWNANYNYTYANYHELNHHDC
Summary of the method: as §1

ELF4 = ELF4 (Homo sapiens, UniProt Q99607 1-663)
Chain of ELF4 (Q99607 whole entry): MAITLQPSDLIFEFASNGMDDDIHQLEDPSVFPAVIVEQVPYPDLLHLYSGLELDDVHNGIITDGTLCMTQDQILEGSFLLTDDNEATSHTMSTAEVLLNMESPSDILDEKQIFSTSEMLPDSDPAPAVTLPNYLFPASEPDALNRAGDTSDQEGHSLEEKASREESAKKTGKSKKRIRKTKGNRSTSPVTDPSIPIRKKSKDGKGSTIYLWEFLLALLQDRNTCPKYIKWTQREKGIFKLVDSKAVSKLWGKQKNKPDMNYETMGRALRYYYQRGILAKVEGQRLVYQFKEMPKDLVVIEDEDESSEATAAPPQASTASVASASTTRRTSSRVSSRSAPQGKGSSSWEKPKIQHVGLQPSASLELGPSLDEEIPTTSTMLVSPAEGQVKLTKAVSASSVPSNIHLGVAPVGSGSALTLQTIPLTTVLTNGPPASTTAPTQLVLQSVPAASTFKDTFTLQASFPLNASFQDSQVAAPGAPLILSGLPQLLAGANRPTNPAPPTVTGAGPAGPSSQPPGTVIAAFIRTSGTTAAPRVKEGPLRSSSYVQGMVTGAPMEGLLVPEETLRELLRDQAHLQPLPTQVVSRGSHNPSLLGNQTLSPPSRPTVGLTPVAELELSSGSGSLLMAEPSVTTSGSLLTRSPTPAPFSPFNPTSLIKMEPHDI
Summary of the method: as §1

ELK4 = molecular target: T3, ELK4 (Homo sapiens, UniProt P28324-2 1-405)
T3 sequence: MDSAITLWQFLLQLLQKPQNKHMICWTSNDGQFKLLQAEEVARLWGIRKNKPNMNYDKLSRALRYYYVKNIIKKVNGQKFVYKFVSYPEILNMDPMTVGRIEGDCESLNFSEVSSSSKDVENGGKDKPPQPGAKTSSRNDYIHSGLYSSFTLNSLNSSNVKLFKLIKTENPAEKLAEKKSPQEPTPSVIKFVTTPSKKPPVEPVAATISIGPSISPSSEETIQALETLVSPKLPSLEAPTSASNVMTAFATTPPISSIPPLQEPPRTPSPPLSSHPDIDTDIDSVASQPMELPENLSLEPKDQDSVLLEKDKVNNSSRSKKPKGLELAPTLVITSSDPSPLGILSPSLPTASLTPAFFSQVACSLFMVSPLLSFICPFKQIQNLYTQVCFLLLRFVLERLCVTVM
Summary of the method: as §1

ETV2 = molecular target: T4, ETV2 (Homo sapiens, UniProt O00321 1-342)
T4 sequence: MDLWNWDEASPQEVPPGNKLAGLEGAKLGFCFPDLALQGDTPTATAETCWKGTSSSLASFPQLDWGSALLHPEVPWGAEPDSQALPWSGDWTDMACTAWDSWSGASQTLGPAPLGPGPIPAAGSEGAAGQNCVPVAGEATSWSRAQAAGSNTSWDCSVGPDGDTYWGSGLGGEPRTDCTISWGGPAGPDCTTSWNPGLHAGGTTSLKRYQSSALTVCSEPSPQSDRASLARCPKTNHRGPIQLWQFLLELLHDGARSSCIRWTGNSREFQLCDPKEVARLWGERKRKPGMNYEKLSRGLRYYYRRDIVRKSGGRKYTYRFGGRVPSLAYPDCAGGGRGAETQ
Summary of the method: as §1

ETV1 = ETV1 (Homo sapiens, UniProt P50549 1-477)
Chain of ETV1 (P50549 whole entry): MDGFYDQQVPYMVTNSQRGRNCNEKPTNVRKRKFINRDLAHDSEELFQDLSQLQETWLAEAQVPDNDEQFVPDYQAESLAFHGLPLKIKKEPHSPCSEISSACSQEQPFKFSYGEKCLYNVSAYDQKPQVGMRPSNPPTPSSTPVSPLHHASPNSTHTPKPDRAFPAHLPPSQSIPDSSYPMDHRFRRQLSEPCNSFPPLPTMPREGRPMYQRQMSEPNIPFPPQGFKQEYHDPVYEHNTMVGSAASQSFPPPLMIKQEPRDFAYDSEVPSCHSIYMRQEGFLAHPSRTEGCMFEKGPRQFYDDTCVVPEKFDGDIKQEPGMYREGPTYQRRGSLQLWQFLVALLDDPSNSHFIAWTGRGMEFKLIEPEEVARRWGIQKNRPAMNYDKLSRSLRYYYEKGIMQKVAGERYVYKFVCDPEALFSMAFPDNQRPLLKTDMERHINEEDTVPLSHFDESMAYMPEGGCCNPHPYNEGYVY
Summary of the method: as §1

ERF = molecular target: T5, ERF (Homo sapiens, UniProt P50548 1-548)
T5 sequence: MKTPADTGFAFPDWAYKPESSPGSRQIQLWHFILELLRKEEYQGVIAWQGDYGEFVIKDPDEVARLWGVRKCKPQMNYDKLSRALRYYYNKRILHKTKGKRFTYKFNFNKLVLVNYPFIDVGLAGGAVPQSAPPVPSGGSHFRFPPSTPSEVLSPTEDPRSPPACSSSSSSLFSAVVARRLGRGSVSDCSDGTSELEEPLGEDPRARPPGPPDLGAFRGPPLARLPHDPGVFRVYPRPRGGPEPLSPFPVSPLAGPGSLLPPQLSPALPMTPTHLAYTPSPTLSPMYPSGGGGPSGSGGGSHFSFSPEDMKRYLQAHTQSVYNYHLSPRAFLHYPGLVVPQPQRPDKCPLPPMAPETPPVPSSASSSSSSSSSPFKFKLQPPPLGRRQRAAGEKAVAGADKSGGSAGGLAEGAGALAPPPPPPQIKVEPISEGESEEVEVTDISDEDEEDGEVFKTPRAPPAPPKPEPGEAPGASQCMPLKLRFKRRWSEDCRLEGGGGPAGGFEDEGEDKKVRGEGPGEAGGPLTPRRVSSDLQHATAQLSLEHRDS
Summary of the method: as §1

ETV3L = molecular target: T6, ETV3L (Homo sapiens, UniProt Q6ZN32 1-361)
T6 sequence: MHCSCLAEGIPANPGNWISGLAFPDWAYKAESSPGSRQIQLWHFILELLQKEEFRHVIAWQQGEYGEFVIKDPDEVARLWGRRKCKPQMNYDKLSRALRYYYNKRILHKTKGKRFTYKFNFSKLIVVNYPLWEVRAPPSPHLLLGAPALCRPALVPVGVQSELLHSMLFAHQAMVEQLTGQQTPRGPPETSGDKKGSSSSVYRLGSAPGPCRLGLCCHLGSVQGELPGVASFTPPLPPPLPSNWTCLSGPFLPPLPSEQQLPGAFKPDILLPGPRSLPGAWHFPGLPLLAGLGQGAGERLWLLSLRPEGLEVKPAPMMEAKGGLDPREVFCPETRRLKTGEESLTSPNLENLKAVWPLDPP
Summary of the method: as §1

ETS2 = molecular target: T7, ETS2 (Homo sapiens, UniProt P15036 1-469)
T7 sequence: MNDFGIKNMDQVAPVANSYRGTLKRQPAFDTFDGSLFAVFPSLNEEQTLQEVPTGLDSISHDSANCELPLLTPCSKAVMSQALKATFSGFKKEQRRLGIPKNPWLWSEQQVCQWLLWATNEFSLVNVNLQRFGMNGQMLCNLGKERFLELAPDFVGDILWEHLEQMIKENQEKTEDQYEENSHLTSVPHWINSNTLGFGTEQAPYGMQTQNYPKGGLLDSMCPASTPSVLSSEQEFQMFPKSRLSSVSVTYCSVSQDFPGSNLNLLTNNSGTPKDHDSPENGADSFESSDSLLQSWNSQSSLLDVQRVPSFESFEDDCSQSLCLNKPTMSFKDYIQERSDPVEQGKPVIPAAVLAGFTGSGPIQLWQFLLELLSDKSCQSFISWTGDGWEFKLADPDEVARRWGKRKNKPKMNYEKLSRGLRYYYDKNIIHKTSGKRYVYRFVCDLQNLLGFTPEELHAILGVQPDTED
Summary of the method: as §1

SPDEF = molecular target: T8, SPDEF (Homo sapiens, UniProt O95238 1-335)
T8 sequence: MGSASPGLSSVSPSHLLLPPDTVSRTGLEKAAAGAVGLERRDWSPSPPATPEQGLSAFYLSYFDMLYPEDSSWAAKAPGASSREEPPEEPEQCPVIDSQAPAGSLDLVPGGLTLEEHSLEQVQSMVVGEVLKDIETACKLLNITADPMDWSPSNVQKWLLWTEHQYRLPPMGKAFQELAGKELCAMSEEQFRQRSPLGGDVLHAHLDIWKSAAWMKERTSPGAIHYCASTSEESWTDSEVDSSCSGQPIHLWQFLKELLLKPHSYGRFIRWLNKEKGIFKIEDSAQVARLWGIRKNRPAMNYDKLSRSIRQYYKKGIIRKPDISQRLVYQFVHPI
Summary of the method: as §1

ETV7 = molecular target: T9, ETV7 (Homo sapiens, UniProt Q9Y603 1-341)
T9 sequence: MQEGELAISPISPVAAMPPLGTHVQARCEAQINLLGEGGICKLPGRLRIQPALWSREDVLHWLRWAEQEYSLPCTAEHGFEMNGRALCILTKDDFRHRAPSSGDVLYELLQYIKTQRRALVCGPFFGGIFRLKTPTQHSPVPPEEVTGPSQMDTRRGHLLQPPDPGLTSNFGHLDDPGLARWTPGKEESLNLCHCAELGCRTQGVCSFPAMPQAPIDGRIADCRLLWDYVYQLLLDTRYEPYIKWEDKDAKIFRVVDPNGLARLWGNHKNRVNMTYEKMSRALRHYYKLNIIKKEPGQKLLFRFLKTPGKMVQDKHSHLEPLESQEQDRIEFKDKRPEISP
Summary of the method: as §1

ELF5 = molecular target: T10, ELF5 (Homo sapiens, UniProt Q9UKW6-2 1-255)
T10 sequence: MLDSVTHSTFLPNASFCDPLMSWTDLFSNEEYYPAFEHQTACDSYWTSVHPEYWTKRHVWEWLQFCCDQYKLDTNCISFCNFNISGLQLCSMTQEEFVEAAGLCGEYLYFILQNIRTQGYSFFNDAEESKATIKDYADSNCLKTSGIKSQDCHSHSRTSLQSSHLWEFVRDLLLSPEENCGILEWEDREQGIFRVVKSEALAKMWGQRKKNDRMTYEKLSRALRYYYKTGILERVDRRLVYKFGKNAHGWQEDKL
Summary of the method: as §1

ETV3 = molecular target: T11, ETV3 (Homo sapiens, UniProt P41162-2 1-143)
T11 sequence: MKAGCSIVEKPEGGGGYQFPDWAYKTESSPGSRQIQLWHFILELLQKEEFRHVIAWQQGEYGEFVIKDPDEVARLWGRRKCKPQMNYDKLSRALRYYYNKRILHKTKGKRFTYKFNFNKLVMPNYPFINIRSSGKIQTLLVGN
Summary of the method: as §1

ETV6 = ETV6 (Homo sapiens, UniProt P41212 1-452)
Chain of ETV6 (P41212 whole entry): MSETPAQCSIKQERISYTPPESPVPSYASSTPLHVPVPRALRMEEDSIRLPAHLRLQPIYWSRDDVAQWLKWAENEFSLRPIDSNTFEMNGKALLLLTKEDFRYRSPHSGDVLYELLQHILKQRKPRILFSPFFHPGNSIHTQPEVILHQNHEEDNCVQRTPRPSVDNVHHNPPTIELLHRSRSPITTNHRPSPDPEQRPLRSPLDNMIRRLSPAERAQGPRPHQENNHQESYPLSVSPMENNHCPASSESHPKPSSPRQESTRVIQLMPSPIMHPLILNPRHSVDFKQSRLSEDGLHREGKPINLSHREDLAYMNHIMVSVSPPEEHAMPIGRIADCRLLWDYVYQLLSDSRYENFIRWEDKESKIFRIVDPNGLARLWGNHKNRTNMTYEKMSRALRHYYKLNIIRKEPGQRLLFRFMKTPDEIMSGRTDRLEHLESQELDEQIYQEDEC
Summary of the method: as §1

ELF3 = molecular target: T12, ELF3 (Homo sapiens, UniProt P78545 1-371)
T12 sequence: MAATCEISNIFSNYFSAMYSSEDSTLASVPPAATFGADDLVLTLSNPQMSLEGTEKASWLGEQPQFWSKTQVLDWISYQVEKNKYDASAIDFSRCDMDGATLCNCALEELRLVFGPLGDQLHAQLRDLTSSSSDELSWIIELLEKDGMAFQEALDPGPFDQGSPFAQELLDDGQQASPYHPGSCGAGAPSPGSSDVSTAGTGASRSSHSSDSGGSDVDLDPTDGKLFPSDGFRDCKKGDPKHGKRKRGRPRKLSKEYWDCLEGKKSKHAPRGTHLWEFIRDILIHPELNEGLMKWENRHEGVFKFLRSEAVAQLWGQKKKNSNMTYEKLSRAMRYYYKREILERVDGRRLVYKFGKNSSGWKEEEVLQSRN
Summary of the method: as §1

| Sequence | binding signal (FEV) | binding signal (ETV5) | binding signal (SPIC) | binding signal (ELF4) | binding signal (ELK4) | binding signal (ETV2) | binding signal (ETV1) | binding signal (ERF) | binding signal (ETV3L) | binding signal (ETS2) | binding signal (SPDEF) | binding signal (ETV7) | binding signal (ELF5) | binding signal (ETV3) | binding signal (ETV6) | binding signal (ELF3) |
| --- | --- | --- | --- | --- | --- | --- | --- | --- | --- | --- | --- | --- | --- | --- | --- | --- |
| ACCCTG | 1.02 fold enrichment (6-mer frequency, TF over GST control) | 1.01 fold enrichment (6-mer frequency, TF over GST control) | 1.1 fold enrichment (6-mer frequency, TF over GST control) | 1.16 fold enrichment (6-mer frequency, TF over GST control) | 1.18 fold enrichment (6-mer frequency, TF over GST control) | 1.05 fold enrichment (6-mer frequency, TF over GST control) | 1.09 fold enrichment (6-mer frequency, TF over GST control) | 1.04 fold enrichment (6-mer frequency, TF over GST control) | 1.05 fold enrichment (6-mer frequency, TF over GST control) | 1.01 fold enrichment (6-mer frequency, TF over GST control) | 1.03 fold enrichment (6-mer frequency, TF over GST control) | 1.04 fold enrichment (6-mer frequency, TF over GST control) | 1.03 fold enrichment (6-mer frequency, TF over GST control) | 1.13 fold enrichment (6-mer frequency, TF over GST control) | 1.07 fold enrichment (6-mer frequency, TF over GST control) | – |
| GATATG | 1.08 fold enrichment (6-mer frequency, TF over GST control) | 1.1 fold enrichment (6-mer frequency, TF over GST control) | 1.23 fold enrichment (6-mer frequency, TF over GST control) | 1.11 fold enrichment (6-mer frequency, TF over GST control) | 1.07 fold enrichment (6-mer frequency, TF over GST control) | – | 1.03 fold enrichment (6-mer frequency, TF over GST control) | 1.09 fold enrichment (6-mer frequency, TF over GST control) | 1.08 fold enrichment (6-mer frequency, TF over GST control) | 1.18 fold enrichment (6-mer frequency, TF over GST control) | 1.24 fold enrichment (6-mer frequency, TF over GST control) | 1.07 fold enrichment (6-mer frequency, TF over GST control) | 1.14 fold enrichment (6-mer frequency, TF over GST control) | 1.12 fold enrichment (6-mer frequency, TF over GST control) | 1.04 fold enrichment (6-mer frequency, TF over GST control) | 1.08 fold enrichment (6-mer frequency, TF over GST control) |
